Only some compounds are listed: those with a hit (about 1.4% of all), similar ones and a draw of the others.
p53 reactivator = restores transcriptional activity of mutant p53 | H1299 p53-A138V BP100-luciferase reporter, luminescence, 24 h | Potency, µM (series often up to 92.2 µM), most hits filed as activators | 320,000 tested, 0.063% active; note: nearly all actives have a fitted effect of over 45% in size
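p53-null H1299 cells stably carrying temperature-sensitive p53-A138V and a BP100-luciferase reporter were pinned with compounds (4-point, 1:5 series) and held 24 hrs at 37 deg C. Luminescence was read 10 min after detection reagent.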
uPA generation = cell surface uPA generation inhibition; cell surface uPA generation assay, qHTS; Potency, µM (highest dose often 38.3 µM), hits mostly inhibitors; 330,000 tested, 0.31% active; active = well fitted inhibition curve with a large enough effect; inconclusive = small, poorly fitted or top-dose-only effect; inactive = no such curve, though single readings can be large or run the other way; tested in mouse RAW 264.7 cells; note: nearly all actives have a fitted effect of over 55% in size
BRCA1 expr act = BRCA1 expression activation; AID 624202; Potency, µM (titrated, usually from 46.1 µM), hits mostly activators; MCF7-BRCA1-FFLuc reporter, luminescence, 48 h; response scale: scaled: vehicle 0%, 10 µM genistein 100%; 380,000 tested, 1.1% active; note: nearly all actives have a fitted effect of over 80% in size
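MCF7-BRCA1-FFLuc, 2000 cells/well; 2 h attach, 37 °C/5% CO2; compound 48 h; luciferase substrate 15 min; luminescence end-point. Norm. to genistein 10 microM max activation and DMSO; concentration-response curves fitted.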
IL2 activator = activates IL-2 in a cell-based reporter assay | 360,000 tested, 0.065% active | IL-2 activation reporter assay, cell-based qHTS; stimulated with anti-CD3/CD4/CD28 beads; in transgenic mouse T cells | AID 652025 | activation, % (series mostly up to about 46 µM); in the data active = activation above about 50%; inconclusive = mostly about 30% to 49%
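Screening format: compound pinned onto unstimulated transgenic mouse T cells, 60 min incubation, then anti-CD3/anti-CD4/anti-CD28 bead stimulation for 18 hours at 37 degrees C, followed by EGFP and DsRed detection.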
TCR act = activates T cell receptor signaling | primary human leukocytes, anti-CD3, IL-2 HTRF, 48 h | Potency, µM (titrated, usually from 9.22 µM), usual class: activators | AID 504894 | 330,000 tested, under 10 active
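48 hr co-incubation of compounds, a-CD3 beads and primary human leukocytes; IL-2 quantified homogeneously by HTRF with anti-IL-2 K and d2 conjugates.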
Numbers stand for hits; - = inactive; ? = inconclusive; . = no result shown; ! = not confirmed by another sample. Unless noted, calls come from the whole dose curve; as a rule, active = well fitted curve in the direction sought with a large enough effect; inconclusive = small, poorly fitted or top-dose-only effect, or another doubt; inactive = no such curve, though single readings can be large; an effect the other way counts as inactive or inconclusive.

SMILES	p53 reactivator	uPA generation	BRCA1 expr act	IL2 activator	TCR act
O=C(Nc1ccc(N2CCCCC2)cc1)c1ccc(F)cc1	-	-	?	-	-
O=C(Nc1nccs1)c1ccc(NC(=O)c2ccco2)cc1	?	-	5.01µM	-	-
N/C(=N\OC(=O)/C=C/c1ccccc1Cl)c1cccnc1	?	-	3.98µM	-	-
COc1ccc(C(=O)N/N=C/C(=O)c2ccccc2)cc1	.	-	5.62µM	-	-
CCN(CC)c1ccc(NC(=O)c2ccc(Br)o2)cc1	?	-	2.82µM	-	-
CCN(CCn1cccn1)C(=O)c1cc(COc2ccccc2SC)on1	-	-	11µM	-	-
CCOc1ccc(NC(=O)c2ccc3snnc3c2)cc1	?	-	7.9µM!	-	-
c1ccc(CSc2ccc(-c3ccco3)nn2)cc1	?	-	3.16µM	-	-
COc1cccc2cc(-c3nc4ccccc4[nH]3)c(=O)oc12	.	-	3.16µM	-	-
O=C(/C=C/c1ccc2c(c1)OCO2)N1CCCCC1	-	-	3.55µM	-	-
COc1cccc(C(=O)Nc2ccc3c(c2)C(=O)c2ccccc2C3=O)c1	-	-	?	-	-
CCOc1ccc(Nc2oc(/C=C/c3cccc(OC)c3)nc2C#N)cc1	.	.	-	.	.
CC(=O)Nc1ccc(NC(=O)C(C)Sc2nnc(-c3ccc4c(c3)OCO4)o2)cc1 (centres undefined)	?	-	-	-	-
COc1cc(/C=N/N=C2/NC(=O)C(CC(=O)O)S2)ccc1OCc1cccc(Cl)c1 (centres undefined)	-	-	11.2µM	-	-
CCOC(=O)c1sc(N)c(C(=O)Nc2ccccc2)c1C	-	-	13µM	-	-
O=[N+]([O-])c1ccc(COc2ccc(CN3CCCC3)cc2)cc1	.	?	?	-	-
CN(C(=O)C=Cc1ccccc1)c1ccccc1	.	-	-	-	-
COc1ccc(-c2cc3cccc(OC)c3oc2=O)cc1	?	?	-	-	-
COc1ccc(C(O)c2nc(-c3cnc4ccccc4c3)cs2)cc1 (centres undefined)	.	.	-	-	.
CCC(Nc1ccc(-c2nc(-c3ccco3)no2)cc1[N+](=O)[O-])c1ccccc1 (centres undefined)	.	.	-	.	.
COc1ccc(/C=C/C(=O)Nc2ccccc2)cc1OC	-	-	11.2µM	-	-
Cc1n[nH]c(=O)n1-c1ccc(OCc2ccccc2)cc1	-	-	5.6µM	-	-
Cn1c(C(=O)N2CCCC(C(=O)O)C2)cc2sccc21 (centres undefined)	-	-	-	-	-
O=C(OCC(=O)N1CCCCC1)c1c[nH]c2ccccc12	?	-	6.31µM	-	-
COc1cc(-c2nc(C(N)=O)c3c(n2)n(-c2cccc(C)c2)c(=O)n3C)cc(OC)c1OC	.	.	-	.	.
SMILES	p53 reactivator	uPA generation	BRCA1 expr act	IL2 activator	TCR act
CCOc1ccc(NC(=O)c2ccc(F)cc2F)cc1	.	-	11µM	-	-
CC(=O)c1sc(NC(=O)c2ccc(Cl)cc2)nc1C	-	-	3.16µM	-	-
Nc1ccc2oc3ccccc3c2c1	?	-	3.2µM	-	-
O=C(NCC1CCCO1)c1csc2c1CCCCC2 (centres undefined)	-	-	-	-	-
O=C(O)Cc1csc(Nc2cccc(Cl)c2)n1	?	-	-	-	-
CC(=O)NC(c1cccs1)c1cc(F)c2cccnc2c1O (centres undefined)	-	5µM	-	-	-
COC(=O)c1c(SCC(=O)Nc2cc(F)ccc2F)[nH]c2ccc(C)cc2c1=O	.	.	-	.	.
O=C(Nc1ccc2ncccc2c1)Nc1ccc2ncccc2c1	-	-	?	-	-
CCc1ccc(NC(=O)N2CCN(Cc3cc(=O)n4nc(-c5ccccc5OC)sc4n3)CC2)cc1	.	.	-	.	.
O=C(Nc1ccc(F)c(Cl)c1)Nc1nnc([C@H]2C[C@H](O)[C@@H](CO)O2)s1	.	.	11.2µM	-	.
COc1ccc2c(COC(=O)c3n[nH]c4ccccc34)cc(=O)oc2c1	?	-	4.47µM	-	-
C=C1NN(C(C)C(=O)O)C(=O)N1c1ccc(OCc2ccccc2)cc1 (centres undefined)	.	.	-	.	.
COc1cc(C)ccc1OCCSc1nc2ccc(NC(=O)c3ccco3)cc2s1	.	.	-	.	.
O=C(Nc1ccc2ccccc2c1)c1nc(S(=O)(=O)Cc2ccccc2F)ncc1Cl	.	.	-	.	.
Cc1ccc(C)c(CN2C(=O)C3(c4ccccc42)N(c2ccc(Cl)cc2)C(=O)CS3(=O)=O)c1 (centres undefined)	.	.	-	.	.
Cc1nc2c(-c3ccc(F)cc3)cnn2c(N)c1-c1ccccc1	?	3.2µM	-	-	-
Cc1cc(C(=O)COc2cccc([N+](=O)[O-])c2)c(C)n1C1CC1	?	-	7.08µM	-	-
Cc1cccc(-c2nc3cc([N+](=O)[O-])ccc3o2)c1	-	-	2.5µM	-	-

Assay outcomes as filed in PubChem.
